Screening data (PubChem)
Most compounds without a hit are left out; they make up all but 2.2% or so of the library.
sPLA2-III inh = Blocks human group III sPLA2 activity; inhibition, % at 12.2 µM; QFRET BODIPY PC-A2 liposome hydrolysis, fluorescence; 370,000 tested, 0.56% active; Q9NZ20;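 active = inhibition above mean plus 3 SD of compounds lying within the high and low control bounds, cut at about 19% in these data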;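 also: 0% = median of test compound wells and 100% = no enzyme DMSO wells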
Target sequence (Q9NZ20 whole entry, looked up): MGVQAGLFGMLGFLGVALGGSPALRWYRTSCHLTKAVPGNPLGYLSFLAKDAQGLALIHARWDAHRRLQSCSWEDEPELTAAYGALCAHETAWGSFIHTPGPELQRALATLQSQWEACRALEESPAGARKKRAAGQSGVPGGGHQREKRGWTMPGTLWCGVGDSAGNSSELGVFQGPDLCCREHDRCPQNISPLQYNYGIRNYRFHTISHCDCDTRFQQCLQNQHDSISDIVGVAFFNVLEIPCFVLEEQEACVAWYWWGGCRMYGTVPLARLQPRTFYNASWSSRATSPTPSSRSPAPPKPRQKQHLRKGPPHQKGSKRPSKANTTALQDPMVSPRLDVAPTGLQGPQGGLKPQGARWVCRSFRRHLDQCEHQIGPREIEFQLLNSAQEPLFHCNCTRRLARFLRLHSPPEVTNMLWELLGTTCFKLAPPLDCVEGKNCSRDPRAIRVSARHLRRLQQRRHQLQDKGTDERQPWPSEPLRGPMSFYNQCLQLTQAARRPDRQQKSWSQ
HTR5A inv ctr = inverse agonist of human HTR5A in OPRM1-OPRD1 counter-screen; HTR5A cell line, luminescence, inverse agonism; inhibition, % at 9.3 µM; 340,000 tested, 0.083% active; AID 504634; in the data active = inhibition mostly above about 23%, no sharp cut-off; inactive = mostly below about 18%;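 also: 0% = cells with DMSO and 100% = no-cell wells with DMSO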
MOR-DOR ag = OPRM1-OPRD1 heterodimerization agonism. P35372+P41143. cells, luminescence. activation, % at 9.3 µM. 340,000 tested, 0.3% active;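 also: 0% = vehicle-treated cells and 100% = reference agonist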
HTR5A ag = counter-screen for OPRM1-OPRD1 agonists: human HTR5A agonism | activation, % at 9.3 µM | 340,000 tested, 0.61% active | HTR5A agonist assay, luminescence, cell-based; in the data active = activation mostly above about 9.5%, no sharp cut-off; inactive = mostly below about 7.6%;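 also: 0% = cells with vehicle only and 100% = reference agonist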
OPRM1-OPRD1 inv = inverse agonist of human OPRM1-OPRD1 heterodimerization; inhibition, % at 9.3 µM; 340,000 tested, 0.21% active; P35372+P41143; cell-based MOR-DOR heterodimer luminescence, inverse agonism; AID 504357; in the data active = inhibition above about 22%, passing the limit was not always enough;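 also: 0% = cells with DMSO and 100% = wells without cells with DMSO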
HTR2A ag = agonists of mouse serotonin 5-HT2A receptor (HTR2A). CHO-K1 mHTR2A beta-arrestin complementation, luminescence; percent of 30 µM serotonin response. activation, % at 7.6 µM. 360,000 tested, 0.66% active. AID 624169. P35363;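 active = activation above a run cutoff, the mean activation of all tested compounds plus 3 SD, cut at about 14% in these data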;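 also: 0% = plate median of compound wells and 100% = 30 µM serotonin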
MOR-DOR ag conf = confirmation of human OPRM1-OPRD1 heterodimerization agonists; 830 tested, 45% active; activation, % at 9.3 µM; cells, MOR-DOR heterodimerization, luminescence complementation; AID 504904; shares compounds with MOR-DOR ag;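 also: 0% = vehicle-treated cells and 100% = reference agonist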
HTR5A ag counter = counter-screen for OPRM1-OPRD1 agonists: human HTR5A agonism; shares compounds with MOR-DOR ag; HTR5A agonist counterscreen, cell luminescence; activation, % at 9.3 µM; 830 tested, 8% active; in the data active = activation above about 17%;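 also: 0% = vehicle-treated cells and 100% = reference agonist response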
OPRM1-D1 inv cf = confirmation of human OPRM1-OPRD1 heterodimerization inverse agonists; inhibition, % at 9.3 µM; 580 tested, 20% active; shares compounds with OPRM1-OPRD1 inv; cells expressing OPRM1/OPRD1 heterodimer, luminescence; AID 504900; in the data active = inhibition above about 32%;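 also: 0% = cells with DMSO and 100% = wells lacking cells with DMSO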
HTR5A inv count = HTR5A inverse agonism, opioid heterodimer counter-screen; shares compounds with OPRM1-OPRD1 inv; HTR5A-expressing cells, luminescence; 580 tested, under 10 active; inhibition, % at 9.3 µM; AID 504914; call rule not given here;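 also: 0% = cells with DMSO and 100% = no-cell wells with DMSO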
MOR ag counter = OPRM1 agonism in mouse HTR2A counterscreen; shares compounds with HTR2A ag; activation, % at 9.3 µM; 2,300 tested, 5.3% active; U2OS OPRM1 beta-arrestin PathHunter, luminescence; DMSO 0%, DAMGO 9.3 µM 100%;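 active = mean activation above the mean of DMSO-only wells plus 3 SD, cut at about 0.5% in these data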
m5-HT2A ag conf = mouse HTR2A agonism confirmed; 2,300 tested, 19% active; CHO-K1 PathHunter beta-arrestin recruitment, luminescence; DMSO 0%, 30 µM serotonin 100%; shares compounds with HTR2A ag; AID 624381; activation, % at 7.6 µM;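 active = mean activation across triplicates above the hit threshold derived in the original primary screen, cut at about 15% in these data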
Numbers without * were called inactive; x = no result given. Rule as the data show it, unless noted: active = activation above about 18%; inactive = the rest.

SMILES	sPLA2-III inh	HTR5A inv ctr	MOR-DOR ag	HTR5A ag	OPRM1-OPRD1 inv	HTR2A ag	MOR-DOR ag conf	HTR5A ag counter	others
CC(C)C[C@H]1N=C(c2ccccc2)c2ccccc2N(CC(=O)NC(C)(C)C)C1=O	-0.1	x	x	x	x	x	x	x
Cc1c(P(=S)(c2ccccc2)c2ccccc2)c2ccccc2n1C	-0.1	x	x	x	x	x	x	x
CC(Cc1cnccn1)NCc1c(C(=O)N2CCCCCCC2)nc2ccc(Cl)cn12 (configuration not stated)	-0.7	-15.6	-0.4	-4.2	2.5	1.7	x	x
CCOC(=O)CC[C@@H]1CC[C@]2(CCCN(Cc3cccnc3)C2)O1	8.2	x	x	x	x	x	x	x
C[C@H]1CC[C@@H]2[C@@H](C)[C@H]3[C@H](C[C@H]4[C@@H]5CC=C6C[C@@H](O[C@@H]7O[C@H](CO)[C@H](O)[C@H](O[C@@H]8O[C@H](CO)[C@@H](O)[C@H](O)[C@H]8O)[C@H]7O[C@@H]7O[C@@H](C)[C@H](O)[C@@H](O)[C@H]7O)CC[C@]6(C)[C@H]5CC[C@]34C)N2C1	0.3	-28.8	-1.9	-1.2	9.6	1.4	x	x
FC(F)(F)c1ccc(CNCCc2c[nH]c3ccccc23)cc1	12.9	-26.7	1.4	7.0	-7.0	1.5	x	x
COC1C(O)C(C)OC(OC2CCC3(C)C(CCC4C3C(O)CC3(C)C(C5=CC(=O)OC5)CCC43O)C2)C1O (configuration not stated)	6.7	-119.7	85.3*	31.2*	-373.5	5.5	28.4*	0.5
O=C(NCCN1CCC2(CC1)C(=O)NCN2c1ccccc1)c1cccs1	-1.6	x	x	x	x	x	x	x
CC12CC[C@H]3[C@@H](CCC4(O)C[C@H](O)CCC34/C=N/NC(=O)c3ccccc3[N+](=O)[O-])C1(O)CCC2C1=CC(=O)OC1 (some centres not stated)	-7.3	-38.2	21.4*	10.6*	-95.7	-0.1	3.0	10.1
CNC(=O)Nc1ccc(C(=O)N/N=C\C23CC[C@@H](O)CC2(O)CC[C@@H]2[C@@H]3CCC3(C)C(C4=CC(=O)OC4)CCC23O)cc1 (some centres not stated)	0.6	-12.2	1.1	4.5	-5.7	-0.4	x	x
Cc1ccc(-n2cc(CNC(C)Cc3cnccn3)c(-c3cccc(C)c3)n2)cc1 (configuration not stated)	-17.4	-3.1	42.0*	1.1	-219.8	-6.5	15.6	9.5
CC(=O)OC1CC(OC2C(O)CC(OC3C(O)CC(OC4CCC5(C)C(CCC6C5CC(O)C5(C)C(C7=CC(=O)OC7)CCC65O)C4)OC3C)OC2C)OC(C)C1OC1OC(CO)C(O)C(O)C1O (configuration not stated)	5.3	-94.7	69.0*	26.5*	-372.9	-5.2	14.1	1.3
Cn1c(O)c(C(=O)c2ccccc2F)c(=O)n(C)c1=O	-5.1	17.0	-2.5	-1.4	12.3	-3.8	x	x
C[C@H](NC(=O)OCc1ccccc1)C(=O)NC(Cc1ccccc1)P(=O)(Oc1ccccc1)Oc1ccccc1 (some centres not stated)	-17.7	x	x	x	x	x	x	x
COc1ccc2c(c1)NP(=S)(c1ccccc1)N2C (configuration not stated)	-21.3	-2.9	19.5*	0.8	-100.1	-7.0	4.5	9.1
CC(C)=CCN1CC[C@@]2(C)c3cc(O)ccc3C[C@@H]1C2C (some centres not stated)	-1.2	1.1	37.4*	-0.5	-150.4	2.5	-1.4	-1.4
C=CCN1C[C@@H](C)N(C(c2ccc(C(=O)N(CC)CC)cc2)c2cccc(OC)c2)C[C@@H]1C (some centres not stated)	2.6	-21.3	x	-1.1	x	-1.2	x	-1.4
COC(=O)c1c(N)n(Cc2ccc(OC)cc2)c2nc3ccccc3nc12	-29.8	-13.5	-7.2	-2.2	32.1*	-1.7	x	x	OPRM1-D1 inv cf=-14.7;HTR5A inv count=0.4
N=c1c[n+](CC23CC4CC(CC(C4)C2)C3)[n-]o1	-1.4	-4.5	23.7*	4.1	-109.2	4.3	35.9*	2.2
C[C@]12CC[C@H](O)C[C@H]1CC[C@@H]1[C@@H]2C[C@@H](O)[C@]2(C)[C@@H](C3=CC(=O)OC3)CC[C@]12O	1.3	-62.9	69.5*	34.0*	-384.7	1.1	40.4*	29.9*
CC1[C@H]2Cc3ccc(O)cc3[C@]1(C)CCN2C (some centres not stated)	-1.6	-2.0	44.5*	0.8	-178.7	-1.0	41.6*	1.5
OCCNCCc1c[nH]c2ccc(OCc3ccccc3)cc12	1.8	-12.6	1.1	3.4	-5.3	6.3	x	x
CC(C)OC(=O)C1C(c2ccc(I)cc2)CC2CCC1N2C (configuration not stated)	-3.0	x	x	x	x	x	x	x
NC(Cc1ccc(N(CCCl)CCCl)cc1)C(=O)O (configuration not stated)	17.8	x	x	x	x	x	x	x
O=C1NC(=S)NC(=O)C1Cc1ccccc1O	16.2	-16.7	0.5	4.3	-2.5	-5.0	x	x
CCCN1CCc2cccc3c2[C@H]1Cc1ccc(O)c(O)c1-3	x	-13.9	18.6*	3.9	-100.5	61.7*	20.1*	2.9	MOR ag counter=1.4*;m5-HT2A ag conf=135.7*
O=C(CNCc1c(F)cccc1F)N1CCC2(CC1)OCCO2	2.5	x	x	x	x	x	x	x
CC12CCC(O)CC1CCC1C2CCC2(C)C(C3=CC(=O)OC3)CCC12O (configuration not stated)	1.9	-124.9	92.6*	32.5*	-405.4	-0.3	10.4	4.5
COc1cc(CCN)ccc1O	8.5	-14.8	-1.3	4.2	7.2	5.3	x	x
